Drawing on PubChem BioAssay, this text covers composite z-score and z-score for five molecules.

Active and inactive are the calls of the source.

Assay [1] deals with PRMT1 (protein arginine N-methyltransferase 1). Nature of the assay: small molecules binding arginine methyltransferase PRMT1 – biochemical, small-molecule microarray, 635 nm fluorescence, primary screen (AID 1088).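 Note: binding of Prmt1 protein to compounds spotted on small-molecule microarray slides.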 The conditions noted are these: higher = more signal.
Assay [2] is described as follows: growth effects on S. cerevisiae YJM789 – YJM789 clinical isolate, OD600, 24 h, basal, primary screen (AID 1089).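 Note: growth of clinical yeast isolate S. cerevisiae YJM 789 seeded 1000 cells per well; test concentration not given here.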 The note with it: higher = more signal, called active from +8 up or from −8 down.
Assay [3] can be described thus: S. pombe growth modifiers, basal conditions – strain 972, OD600, 24 h, no modulator, primary screen (AID 1090).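 Note: basal condition with compound alone and no growth modifier present; test concentration not given here.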 The note with it: S. pombe 972 growth, higher = more signal, called active from +8 up or from −8 down.
Assay [4] is described as follows: budding yeast growth modifiers under rapamycin – strain BY4716, OD600, 96 h, primary screen (AID 1091). Note: test concentration not given here. The conditions noted are these: S. cerevisiae BY4716 + rapamycin, higher = more signal, called active from +8 up or from −8 down.
Assay [5] has as its target Torsin-1A-interacting protein 2 (Homo sapiens) (UniProt Q8NFQ8). Nature of the assay: small molecules binding lysate-expressed LULL1 – cell lysate, human LULL1 lysate, 635/667 nm fluorescence, primary screen (AID 1092).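 Note: probe is lysate of COS7 cells overexpressing human LULL1; score merges per-feature 667 nm fluorescence with signal-to-noise.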 The conditions noted are these: small-molecule microarray, hLULL1 lysate binding, 635 nm fluorescence; higher = more signal.
A short description of assay [6]: optical density change of DRC41 E. coli – strain DRC41, OD650, 24 h, E. coli filamentation project, primary screen (AID 1093).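 Note: MC1000 strain lacking acrAB efflux and sulA so SOS filamentation is blocked; test concentration not given here.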 The note with it: E. coli DRC41 growth, higher = more signal, called active from +8 up or from −8 down.
Assay [7] in a line: probe aLefty2 binding to arrayed compounds – biochemical, biotinylated probe, 635/667 nm fluorescence, primary screen (AID 1094).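 Note: score merges spot fluorescence near 667 nm with spot signal-to-noise ratio.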 The conditions noted are these: small-molecule microarray, higher = more signal.
For assay [8], the system named is Noggin (protein binding on small-molecule microarray). Briefly: small molecules binding Noggin protein – biochemical, 635/667 nm fluorescence, primary screen (AID 1095).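 Note: score merges 667 nm feature fluorescence with signal to noise over triplicate slides.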 The conditions noted are these: 635 nm fluorescence, higher = more signal.
In assay [9] the target is Neurogenic locus notch homolog protein 3 (Homo sapiens) (UniProt Q9UM47). Briefly: small molecules binding NOTCH3 protein – biochemical, 635/667 nm fluorescence, primary screen (AID 1096). The note with it: small-molecule microarray, 635 nm fluorescence, higher = more signal.
Assay [10] in a line: probe aEGFR binding to arrayed compounds – biochemical, biotinylated probe, 635/667 nm fluorescence, primary screen (AID 1097).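 Note: probe is a biotinylated anti-EGFR antibody binding compounds printed on slides; score combines fluorescence near 667 nm and signal to noise of each spot.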 The conditions noted are these: small-molecule microarray, higher = more signal.
Assay [11] deals with Plasmodium falciparum Sir2 (PF13_0152, Sir2A). Nature of the assay: Plasmodium falciparum Sir2A binding compounds – biochemical, small-molecule microarray, 635 nm fluorescence, primary screen (AID 1098).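 Note: score merges spot fluorescence intensity with its signal-to-noise ratio.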 The conditions noted are these: fluorescence 635 nm, higher = more signal.
Assay [12] is described as follows: probe aDKK1 binding to arrayed compounds – biochemical, biotinylated probe, 635/667 nm fluorescence, primary screen (AID 1099).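 Note: score merges 667nm spot fluorescence with signal to noise across triplicate slides; reference of the scale not given here.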 The note with it: small-molecule microarray, higher = more signal.
Assay [13] is described as follows: probe aCHRDL2 binding to arrayed compounds – biochemical, biotinylated probe, 635/667 nm fluorescence, primary screen (AID 1100). The conditions noted are these: small-molecule microarray, higher = more signal.
Assay [14] can be described thus: change in splice reporter luminescence, either direction, cell-based, HEK293, spliceosome inhibition project, primary screen (AID 1101).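 Note: HEK293 cells carrying a splicing-competent luciferase reporter gene; test concentration not given here.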 The conditions noted are these: HEK293 splicing luciferase reporter, 24 h, higher = more signal, called active from +8 up or from −8 down. A general note: In a reporter assay the amount or activity of a reporter protein is the signal.

Assay [15] has as its target Fibroblast growth factor 10 (Homo sapiens) (UniProt O15520). Briefly: compounds binding fibroblast growth factor 10 – biochemical, small-molecule microarray, 635 nm fluorescence, primary screen (AID 1102). The conditions noted are these: FGF10 binding, fluorescence 635 nm, higher = more signal.
Assay [16] deals with glycogen synthase kinase-3 (GSK3A per assay name; protocol says GSK3B). Briefly: compounds binding glycogen synthase kinase-3 – biochemical, small-molecule microarray, 635 nm fluorescence, GSK3A, primary screen (AID 1103). Note: the record names both GSK3A and GSK3B. The note with it: fluorescence 635 nm, higher = more signal.
The target in assay [17] is Epidermal growth factor receptor (Homo sapiens) (UniProt P00533). Nature of the assay: compounds binding epidermal growth factor receptor – biochemical, small-molecule microarray, 635 nm fluorescence, primary screen (AID 1104).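 Note: score merges 667 nm emission intensity with spot signal to noise over triplicate slides.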 The conditions noted are these: EGFR binding, higher = more signal.
For assay [18], the target named is Follistatin-related protein 3 (Homo sapiens) (UniProt O95633). Briefly: compounds binding follistatin-related protein 3 – biochemical, small-molecule microarray, 635 nm fluorescence, primary screen (AID 1105).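 Note: score merges emission near 667 nm and signal to noise per printed spot across three slides.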 The note with it: FSTL3 binding, higher = more signal.
Assay [19] addresses Dickkopf-related protein 1 (Homo sapiens) (UniProt O94907). Nature of the assay: small molecules binding DKK1 protein – biochemical, small-molecule microarray, 635 nm fluorescence scan, primary screen (AID 1106).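 Note: score merges emission near 667 nm with signal to noise over three replicate slides.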 The note with it: higher = more signal.
Assay [20] concerns Inhibin beta A chain (activin A). Briefly: small molecules binding activin A – biochemical, small-molecule microarray, 635 nm fluorescence scan, primary screen (AID 1107).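 Note: mouse activin A protein probed at 4.33 µg/mL on printed slides; score merges bound-protein fluorescence near 667 nm with spot signal-to-noise.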 The conditions noted are these: INHBA, higher = more signal.

Sequence of Epidermal growth factor receptor (Homo sapiens) (P00533 whole entry, looked up): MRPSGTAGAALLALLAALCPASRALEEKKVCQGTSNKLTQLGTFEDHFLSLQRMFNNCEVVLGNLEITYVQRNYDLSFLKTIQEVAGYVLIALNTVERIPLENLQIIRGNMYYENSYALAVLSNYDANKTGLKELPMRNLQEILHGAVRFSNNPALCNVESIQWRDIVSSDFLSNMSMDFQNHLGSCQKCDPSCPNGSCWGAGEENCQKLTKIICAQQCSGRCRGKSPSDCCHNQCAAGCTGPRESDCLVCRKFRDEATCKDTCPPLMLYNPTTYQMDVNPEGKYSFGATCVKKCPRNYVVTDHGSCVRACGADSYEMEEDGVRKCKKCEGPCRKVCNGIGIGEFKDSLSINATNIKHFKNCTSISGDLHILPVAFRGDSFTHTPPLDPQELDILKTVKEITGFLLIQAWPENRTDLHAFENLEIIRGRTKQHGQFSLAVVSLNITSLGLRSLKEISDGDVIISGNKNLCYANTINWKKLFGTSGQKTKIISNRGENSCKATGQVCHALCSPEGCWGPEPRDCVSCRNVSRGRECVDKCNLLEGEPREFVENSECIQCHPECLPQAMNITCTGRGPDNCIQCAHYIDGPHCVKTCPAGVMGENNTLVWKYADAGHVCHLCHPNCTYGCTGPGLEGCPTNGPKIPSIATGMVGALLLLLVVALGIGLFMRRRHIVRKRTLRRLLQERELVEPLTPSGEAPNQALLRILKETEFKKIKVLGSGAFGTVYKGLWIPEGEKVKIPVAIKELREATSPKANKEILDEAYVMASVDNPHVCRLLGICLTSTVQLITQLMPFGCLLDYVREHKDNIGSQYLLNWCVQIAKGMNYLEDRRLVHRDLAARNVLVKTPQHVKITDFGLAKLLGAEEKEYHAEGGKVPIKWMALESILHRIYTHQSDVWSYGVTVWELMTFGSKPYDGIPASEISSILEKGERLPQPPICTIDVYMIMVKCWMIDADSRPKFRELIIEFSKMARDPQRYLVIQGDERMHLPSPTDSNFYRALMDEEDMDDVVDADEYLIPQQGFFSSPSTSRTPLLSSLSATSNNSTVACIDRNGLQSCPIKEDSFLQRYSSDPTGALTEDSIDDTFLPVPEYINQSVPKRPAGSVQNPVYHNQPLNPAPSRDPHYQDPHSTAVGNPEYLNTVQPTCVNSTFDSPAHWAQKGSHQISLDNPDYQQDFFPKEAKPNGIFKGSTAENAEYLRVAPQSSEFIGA
Sequence of Dickkopf-related protein 1 (Homo sapiens) (O94907 whole entry, looked up): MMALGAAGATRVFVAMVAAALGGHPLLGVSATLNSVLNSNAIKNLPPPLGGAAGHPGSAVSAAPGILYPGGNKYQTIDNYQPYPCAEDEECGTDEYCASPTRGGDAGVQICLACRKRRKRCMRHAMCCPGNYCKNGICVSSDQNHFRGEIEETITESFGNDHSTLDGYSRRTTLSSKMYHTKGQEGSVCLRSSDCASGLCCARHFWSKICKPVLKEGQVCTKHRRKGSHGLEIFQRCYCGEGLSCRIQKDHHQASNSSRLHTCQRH
Sequence of Torsin-1A-interacting protein 2 (Homo sapiens) (Q8NFQ8 whole entry, looked up): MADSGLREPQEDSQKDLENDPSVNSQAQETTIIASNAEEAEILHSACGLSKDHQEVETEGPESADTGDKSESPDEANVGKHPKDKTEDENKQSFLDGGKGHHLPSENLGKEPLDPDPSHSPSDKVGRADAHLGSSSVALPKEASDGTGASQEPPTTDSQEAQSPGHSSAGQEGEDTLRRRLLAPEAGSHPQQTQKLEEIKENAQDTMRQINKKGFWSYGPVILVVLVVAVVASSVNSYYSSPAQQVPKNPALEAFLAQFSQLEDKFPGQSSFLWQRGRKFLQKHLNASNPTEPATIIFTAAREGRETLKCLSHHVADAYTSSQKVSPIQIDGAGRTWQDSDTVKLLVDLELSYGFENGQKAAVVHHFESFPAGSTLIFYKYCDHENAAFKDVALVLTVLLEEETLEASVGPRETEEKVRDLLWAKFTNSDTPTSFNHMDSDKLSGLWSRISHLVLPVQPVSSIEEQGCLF
Sequence of Neurogenic locus notch homolog protein 3 (Homo sapiens) (Q9UM47 whole entry, looked up): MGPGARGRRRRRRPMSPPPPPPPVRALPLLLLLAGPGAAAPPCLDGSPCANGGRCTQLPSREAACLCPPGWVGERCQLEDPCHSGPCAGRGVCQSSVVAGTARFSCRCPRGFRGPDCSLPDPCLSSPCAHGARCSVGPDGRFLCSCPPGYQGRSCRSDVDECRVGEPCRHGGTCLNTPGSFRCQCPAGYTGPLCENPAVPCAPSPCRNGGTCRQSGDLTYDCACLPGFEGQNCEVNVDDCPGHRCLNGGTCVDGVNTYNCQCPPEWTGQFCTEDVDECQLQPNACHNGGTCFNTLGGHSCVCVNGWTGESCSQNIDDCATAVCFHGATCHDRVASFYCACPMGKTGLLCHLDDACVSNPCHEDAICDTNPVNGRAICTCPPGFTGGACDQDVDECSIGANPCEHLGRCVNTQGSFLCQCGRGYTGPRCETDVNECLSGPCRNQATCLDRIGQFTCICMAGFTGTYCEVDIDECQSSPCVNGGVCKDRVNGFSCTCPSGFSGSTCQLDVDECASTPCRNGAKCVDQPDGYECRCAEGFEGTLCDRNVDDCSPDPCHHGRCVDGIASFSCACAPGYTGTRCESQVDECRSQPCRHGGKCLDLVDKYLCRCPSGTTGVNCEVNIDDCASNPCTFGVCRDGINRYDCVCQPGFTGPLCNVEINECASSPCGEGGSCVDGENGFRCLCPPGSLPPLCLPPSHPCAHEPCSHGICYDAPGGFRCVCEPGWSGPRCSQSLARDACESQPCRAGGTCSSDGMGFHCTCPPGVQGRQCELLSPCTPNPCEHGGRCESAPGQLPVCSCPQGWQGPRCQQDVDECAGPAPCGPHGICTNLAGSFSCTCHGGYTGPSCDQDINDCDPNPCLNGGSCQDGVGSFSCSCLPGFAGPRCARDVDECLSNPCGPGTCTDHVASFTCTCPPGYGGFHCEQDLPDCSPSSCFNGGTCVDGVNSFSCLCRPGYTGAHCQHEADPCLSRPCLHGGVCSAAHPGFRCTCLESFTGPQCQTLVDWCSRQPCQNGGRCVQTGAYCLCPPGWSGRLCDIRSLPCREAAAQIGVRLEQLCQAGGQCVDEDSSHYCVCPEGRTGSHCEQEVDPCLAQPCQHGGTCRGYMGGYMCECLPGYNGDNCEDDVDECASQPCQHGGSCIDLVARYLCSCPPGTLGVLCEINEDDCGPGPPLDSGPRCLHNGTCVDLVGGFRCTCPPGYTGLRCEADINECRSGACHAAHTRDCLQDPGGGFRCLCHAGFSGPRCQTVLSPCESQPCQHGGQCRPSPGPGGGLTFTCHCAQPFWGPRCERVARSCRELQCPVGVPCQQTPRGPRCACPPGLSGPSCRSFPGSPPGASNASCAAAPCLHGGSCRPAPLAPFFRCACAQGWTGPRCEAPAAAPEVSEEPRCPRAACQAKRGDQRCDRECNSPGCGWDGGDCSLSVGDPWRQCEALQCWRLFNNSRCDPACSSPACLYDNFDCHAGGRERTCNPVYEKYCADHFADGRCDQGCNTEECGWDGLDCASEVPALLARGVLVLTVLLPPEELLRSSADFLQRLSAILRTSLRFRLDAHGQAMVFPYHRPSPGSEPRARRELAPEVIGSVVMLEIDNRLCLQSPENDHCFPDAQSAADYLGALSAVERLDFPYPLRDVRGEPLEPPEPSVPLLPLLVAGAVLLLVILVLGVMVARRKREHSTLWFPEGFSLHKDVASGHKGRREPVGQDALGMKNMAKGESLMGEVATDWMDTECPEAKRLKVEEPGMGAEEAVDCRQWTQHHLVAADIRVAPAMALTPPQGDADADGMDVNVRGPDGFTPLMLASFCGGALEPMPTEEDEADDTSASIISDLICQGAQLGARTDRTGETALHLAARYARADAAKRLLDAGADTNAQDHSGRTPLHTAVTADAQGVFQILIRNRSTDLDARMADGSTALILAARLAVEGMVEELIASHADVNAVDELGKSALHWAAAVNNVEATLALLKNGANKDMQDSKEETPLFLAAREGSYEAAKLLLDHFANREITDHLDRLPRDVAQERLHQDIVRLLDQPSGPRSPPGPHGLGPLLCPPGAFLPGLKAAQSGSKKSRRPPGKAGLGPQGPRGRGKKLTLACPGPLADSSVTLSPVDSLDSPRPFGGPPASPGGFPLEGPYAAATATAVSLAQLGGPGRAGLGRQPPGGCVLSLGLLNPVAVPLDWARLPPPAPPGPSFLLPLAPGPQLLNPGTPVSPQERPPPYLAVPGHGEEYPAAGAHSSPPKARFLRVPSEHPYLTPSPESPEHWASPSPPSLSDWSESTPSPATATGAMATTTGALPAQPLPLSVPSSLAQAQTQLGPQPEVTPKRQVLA
Sequence of Follistatin-related protein 3 (Homo sapiens) (O95633 whole entry, looked up): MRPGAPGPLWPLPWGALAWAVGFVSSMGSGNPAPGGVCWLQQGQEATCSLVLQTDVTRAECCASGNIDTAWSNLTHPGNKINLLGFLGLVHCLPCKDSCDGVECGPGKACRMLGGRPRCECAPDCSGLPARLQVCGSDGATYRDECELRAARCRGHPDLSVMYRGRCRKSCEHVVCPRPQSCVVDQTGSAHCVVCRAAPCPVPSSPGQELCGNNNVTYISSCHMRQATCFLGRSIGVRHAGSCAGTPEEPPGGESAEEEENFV
Sequence of Fibroblast growth factor 10 (Homo sapiens) (O15520 whole entry, looked up): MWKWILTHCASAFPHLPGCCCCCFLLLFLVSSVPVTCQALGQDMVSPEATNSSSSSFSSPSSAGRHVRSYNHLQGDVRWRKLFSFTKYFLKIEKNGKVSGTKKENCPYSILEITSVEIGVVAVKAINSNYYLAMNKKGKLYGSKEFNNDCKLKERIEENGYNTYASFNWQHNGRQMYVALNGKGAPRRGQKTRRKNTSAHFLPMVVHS

With `CCOC(=O)[C@H](Cc1ccccc1)NC(=O)CCC1CC(OC(=O)NCCc2ccc(F)cc2)CC2(CCCC(COC(=O)NCC3CCCCC3)O2)O1` (stereo not given in full), the composite z-score in assay [1] is 1.55; in [5], 2.4; in assay [7] it was -0.106; in [8], 0.53; in assay [9], 1.07; in assay [10], 0.0282. Also, the composite z-score in assay [11] is 0.711; in assay [12] it was -0.184; in assay [13], -0.761; in assay [15], 1.03; in assay [16], 1.24; in assay [17], 0.53. The composite z-score in assay [18] worked out at 1.2; in assay [19] it was 1.33; in assay [20], 0.0408. In addition, the z-score in assay [2] was 0.644 (inactive); in assay [3] it was 0.432 (inactive); in [4] it was 0.6 (inactive); in [6], 0.18 (inactive); in assay [14] it was -0.308 (inactive).
On to `CO[C@H]1COC(=O)CC=C[C@H](C)[C@@H](OC)COC(=O)[C@H](C)COC(=O)CC=C[C@@H]1C`, for which the composite z-score in assay [1] was 0.765; in [5] it was -0.344; in [7], -0.268; in assay [8], 1.76; in [9] it was -0.292; in assay [10] it was -0.0439. Besides, the composite z-score in [11] was 0.661; in assay [12] it was -0.822; in assay [13], -1.53; in assay [15] it was 0.0773; in assay [16], 0.429; in [17] it was 1.36. In addition, the results for the composite z-score in [18], in assay [19] and in assay [20] were 1.1, 1.78 and 1.52, respectively. For the same molecule, the z-score in [2] was 0.395 (inactive); in assay [3] it was -0.425 (inactive); in assay [4], 0.567 (inactive); in [6] it was 0.683 (inactive); in [14], -0.0334 (inactive).
In the case of `C[C@@H](c1ccccc1)N1C(=O)[C@H]2[C@H]3[C@H](O)[C@H](O)CC(=NOCc4ccccc4)[C@H]3CC[C@H]2C1=O`, the composite z-score in assay [1] is 1.3; in [5], 2.38; in [7], -0.0942; in assay [8], 0.374; in assay [9], 0.354; in assay [10] it was -0.0424. Also, the composite z-score in assay [11] is 0.8; in assay [12], -0.197; in [13] it was -0.442; in assay [15] it was 0.601; in assay [16] it was 0.535; in assay [17], 0.45. Besides, the figures for the composite z-score in assay [18], in assay [19] and in [20] were 0.44, 0.312 and -0.27, respectively. The z-score in assay [2] was 0.435 (inactive); in assay [3], 0.107 (inactive); in assay [4], 0.0942 (inactive); in assay [6], -0.0659 (inactive); in [14] it was -0.0874 (inactive).
As to `CC(C)(C)N1C(=O)[C@H]2[C@H]3[C@H](O)[C@H](O)CC(=NO[C@@H]4O[C@H](CO)[C@@H](O)[C@H](O)[C@H]4O)[C@H]3CC[C@H]2C1=O`, the composite z-score in [1] is 0.693; in assay [5], 0.959; in assay [7] it was -0.0603; in assay [8] it was 0.593; in [9], 0.155; in assay [10] it was 0.0334. Also, the composite z-score was 0.0937 in assay [11]; -0.215 in assay [12]; -0.38 in assay [13]; 0.16 in [15]; -0.524 in assay [16]; 0.408 in assay [17]. Further, the composite z-score in assay [18] was found to be 0.487; in assay [19], 0.639; in assay [20] it was 1.35. In addition, the z-score in [2] was 0.768 (inactive); in assay [3], -1.05 (inactive); in assay [4] it was -0.235 (inactive); in assay [6], -0.864 (inactive); in [14] it was 0.543 (inactive).
With `CC(C)[C@@H](OCc1ccccc1)[C@H](C)C=NOC[C@@H](O)COCc1ccco1`, the composite z-score in assay [1] was -0.0832; in [5], -0.425; in assay [7] it was -0.364; in assay [8], 0.0964; in [9], -0.0957; in assay [10], -0.357. For the same molecule, the composite z-score is -0.887 in assay [11]; -0.869 in assay [12]; -0.666 in assay [13]; -0.557 in assay [15]; -0.279 in assay [16]; -1.11 in assay [17]. The values for the composite z-score in [18], in [19] and in assay [20] were -0.94, -1.62 and -3.73, respectively. The z-score is -1.64 (inactive) in assay [2]; -4.1 (inactive) in [3]; -1.15 (inactive) in [4]; 0.799 (inactive) in assay [6]; -0.129 (inactive) in [14].
